Laboratory results: PubChem BioAssay AID1477 (National Center for Advancing Translational Sciences (NCATS), 2009)
The campaign covered roughly 230,000 compounds. Fewer than 10 were called active. Not shown: some 3% with an inconclusive outcome. Only a sample is shown. Unmarked numbers belong to inactive results. Calls follow the shape of the dose curve; as a rule, active = well fitted curve in the direction sought with a large enough effect; inconclusive = small, poorly fitted or top-dose-only effect, or effect the other way, or another doubt; inactive = no such curve, though single readings can be large or run the other way.

The compounds below were run against Runt-related transcription factor 1 (Homo sapiens) + Core-binding factor subunit beta (Homo sapiens) (UniProt Q01196+Q13951) (assay: qHTS Assay for Compounds Blocking the Interaction Between CBF-beta and RUNX1 for the Treatment of Acute Myeloid Leukemia). Conditions: AlphaScreen CBFb-His/RUNX1-biotin binding, biochemical; series mostly up to 59.8 µM; activity, negative = inhibition: at the top concentration.
Runt-related transcription factor 1 (Homo sapiens) + Core-binding factor subunit beta (Homo sapiens), sequence (Q01196 whole entry, looked up): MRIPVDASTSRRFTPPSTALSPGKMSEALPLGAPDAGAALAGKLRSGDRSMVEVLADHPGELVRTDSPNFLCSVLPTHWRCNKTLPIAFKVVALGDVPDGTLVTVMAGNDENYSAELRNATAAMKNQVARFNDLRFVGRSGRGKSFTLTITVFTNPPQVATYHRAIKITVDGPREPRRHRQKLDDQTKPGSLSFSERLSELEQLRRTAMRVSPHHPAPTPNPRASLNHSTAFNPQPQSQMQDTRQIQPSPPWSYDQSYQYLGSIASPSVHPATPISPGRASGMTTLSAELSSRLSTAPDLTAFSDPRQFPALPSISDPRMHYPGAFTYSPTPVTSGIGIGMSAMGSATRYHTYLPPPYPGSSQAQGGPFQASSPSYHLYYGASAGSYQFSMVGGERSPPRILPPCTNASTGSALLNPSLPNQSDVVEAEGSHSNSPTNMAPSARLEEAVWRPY
Runt-related transcription factor 1 (Homo sapiens) + Core-binding factor subunit beta (Homo sapiens), sequence (Q13951 whole entry, looked up): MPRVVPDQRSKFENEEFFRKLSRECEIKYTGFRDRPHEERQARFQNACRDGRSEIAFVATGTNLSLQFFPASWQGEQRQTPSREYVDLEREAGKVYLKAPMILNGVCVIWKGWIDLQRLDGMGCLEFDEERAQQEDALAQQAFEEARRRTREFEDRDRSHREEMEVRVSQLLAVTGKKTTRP
Source text: NIH Chemical Genomics Center [NCGC]
NIH Molecular Libraries Probe Production centers Network [MLPCN]
Assay Submitter (PI): Paul Liu
Core Binding Factor (CBF) abnormalities are associated with 20-25% of all acute myeloid leukemias (AML), of which 5-10% are further sub classified as acute myelomonocytic leukemia with eosinophilia, also known as M4Eo in the FAB classification scheme. This subtype of leukemia is usually associated with chromosome 16 inversion (p13:q22). Chromosome 16 inversion results in formation of the fusion oncogene CBFB-MYH11, which encodes the fusion protein CBF-beta-SMMHC.
It has been hypothesized that the interference of CBF-beta and RUNX1 binding could have therapeutic implications for patients with CBF mediated leukemias. We developed a CBF-beta and RUNX1 binding assay in AlphaScreenTM format and optimized it for high throughput screening to search for inhibitors. The goal of this project is to screen MLPCN's compound collection (MLSMR) for identifying the inhibitors of the interaction between CBF-beta and RUNX1 proteins as research probes. If these probes work well in the animal models, the ultimate goal of this project is to development a new drug treatment for this disease.
This assay can not be used to assess how apparent inhibitors interfere with protein binding, and whether inhibitors specifically bind to either protein. Disruption of this protein-protein interaction, through any mechanism, is the intended target activity.
NCGC Assay Protocol Summary:
Step, Parameter, Description
(1) Reagent, 3 uL CBFb-His/RUNX1-biotin mix incubated together for 20 minutes at room temperature (30 nM each)
(2) Compound or control, 23 nL compound stock solution
(3) Incubation, 15 minutes at Room temperature
(4) Reagent, 1 uL 50 ng each of beads (Nickel beads and streptavidin beads)
(5) Incubation, 90 minutes at Room temperature
(6) Detection, Excitation=365 nm Emission=440 nm, Envision reader in AlphaScreenTM mode
Keywords: MLSMR, MLPCN, NIH Roadmap, qHTS, NCGC, Core binding factor, CBF, CBF-beta, Acute myeloid leukemia
Also: % of control where 0% means no effect.

| SMILES | activity, negative = inhibition |
| --- | --- |
| CN(C)/C=C(/C(=O)c1ccc(F)cc1)S(=O)(=O)c1ccc(F)cc1 | 1.81% |
| COc1ccc(C2c3[nH]c4ccccc4c3CCN2CCCn2cccn2)cc1C (stereo unspecified) | -29.3% |
| S=c1nc(C23CC4CC(CC(C4)C2)C3)nc2sccn12 | -0.607% |
| Cc1ccc(-c2ccc(/C=C(\C#N)C(N)=S)o2)c([N+](=O)[O-])c1 | -23.3% |
| Cc1cccc(N2CCN(C(=O)c3cccc(S(=O)(=O)N4CCc5ccccc5C4)c3)CC2C)c1 (stereo unspecified) | -11.3% |
| CCO[C@@H]1OC(C(=O)NC2CC2)=C[C@H](C)[C@H]1CCCO | 12.6% |
| CCC1(CC)C(=O)C2=C3C1[C@H](C(=O)OC)C=C(C(=O)OC)C[C@H]3[C@H]1C(=O)N(Cc3ccccc3)C(=O)[C@H]1[C@H]2C (stereo partly specified) | -0.944% |
| CC(=O)OCC(NC(=O)C(Cc1ccccc1)NC(=O)OC(C)(C)C)C1OC(n2ccc(=O)[nH]c2=O)C(OC(C)=O)C1OC(C)=O (stereo unspecified) | 2.78% |
| COc1cc(S(=O)(=O)N2CCOCC2)ccc1NC(=O)COc1ccc(N(C)S(=O)(=O)c2ccc(C)cc2)cc1 | -0.159% |
| CNC(=O)/C(C#N)=C/c1c(F)cccc1Cl | -5.52% |
| CCCCNC(=O)CSc1nc2ccc(NC(=O)CSc3nnc(N)s3)cc2s1 | -1.53% |
| CN(CC(=O)Nc1ccc(F)cc1)CC(=O)Nc1ccc(Cl)c(S(=O)(=O)N2CCOCC2)c1 | 2.15% |
| NC(=O)c1ccc(NC(=O)COC(=O)c2c3c(nc4ccccc24)/C(=C\c2ccc4c(c2)OCO4)CCC3)cc1 | -4.8% |
| COc1cc(OC)c2c(C)cc(=O)oc2c1C(CCN1CCCCC1)c1ccc(N(C)C)cc1 (stereo unspecified) | -27.7% |
| Cc1cc(C(=O)NCCc2ccc(Cl)cc2)n(-c2ccccc2)n1 | 7.58% |
| Cc1ccc(CNC(=O)C2(C(F)(F)F)C/C(=C\Cc3ccccc3)CCCO2)o1 (stereo unspecified) | 3.01% |
| CCCN1CCC(=O)N(C(CSc2ccc(C)cc2)Cc2ccccc2)CC1 (stereo unspecified) | 16.7% |
| Cn1ncc(N2CCN(S(=O)(=O)c3ccc(Br)cc3)CC2)c(Cl)c1=O | 2.59% |
| CC1(C)OC(C(O)(c2ccccc2)c2ccccc2)C(C(O)(c2ccccc2)c2ccccc2)O1 (stereo unspecified) | 6.37% [at 13.1 µM] |

| SMILES | activity, negative = inhibition |
| --- | --- |
| CCc1c(C)nc2c(-c3ccccc3)c(C)nn2c1Nc1ccc(NC(C)=O)cc1 | 16.4% |
| Cn1ncc2c(NNC(=O)Cc3cccc4ccccc34)ncnc21 | -4.15% |
| O=c1ccn([C@@H]2O[C@H](COP(=O)(O)OP(=O)(O)OP(=O)(O)O)[C@@H](O)[C@H]2O)c(=O)[nH]1 | 6.66% |
| CCC/C(C)=N\Nc1nc2c(c(=O)n(C)c(=O)n2C)n1C | 6.87% |
| O=C1CN(Cc2ccccc2)S(=O)(=O)c2ccccc21 | -4.13% |
| CCc1nnc(NC(=O)[C@@H](NC(=O)c2cccc(C)c2)C(C)C)s1 | 2.27% |
| O=[N+]([O-])c1ccccc1S(=O)(=O)Nc1cccc2cccnc12 | -10.9% |
| N#Cc1c(C(F)(F)F)cc(-c2cccs2)nc1N1CCCCC1 | 9.34% |
| COc1ccc2nc(NC(=O)[C@@H]3CCCN3C(=O)c3cccs3)sc2c1 | 6.2% |
| Cc1ccc(OCCCCN2CCCCC2)c(Br)c1 | 4.27% |
| C[C@H]1Cc2c(-c3ccccc3)nc3c(c2CO1)CN(C(=O)C1CC1)CC3 | -2.96% [at 13.1 µM] |
| COc1ccc(-c2nc3c(c4c2C[C@H](c2ccccc2)OC4)CN(S(=O)(=O)c2c(C)noc2C)CC3)c(C)c1 | 2.29% [at 13.1 µM] |
| CCOC(=O)C1=C(CSc2nnnn2C)N(C)C(=O)NC1c1ccccc1 (stereo unspecified) | 3.15% |
| COc1ccc(SC[C@H](Cc2ccccc2)N2CCN(CCc3ccccc3)CCC2=O)cc1 | -4.77% |
| CON(C)S(=O)(=O)c1ccc2c(c1)NC(=O)C1CCCN21 (stereo unspecified) | -0.392% |
| O=C(NCCc1ccccn1)c1cccnc1Oc1ccc(Cl)cc1 | -1.09% |
| COc1ccc(SCCN2CCN(CC(C)C)CCC2=O)cc1 | inactive |
| Cc1ccccc1C(OCCN(C)C)C1CCCCC1 (stereo unspecified) | -1.22% |
| COC(=O)c1ccc(C(NC(=O)OCc2ccccc2)/C(F)=C/[C@@H](C)C(=O)O)cc1 (stereo partly specified) | 5.16% |

| SMILES | activity, negative = inhibition |
| --- | --- |
| C[C@@H]1O[C@@H](OC[C@H]2O[C@@H](Oc3cc(O)c4c(c3)O[C@H](c3ccc(O)c(O)c3)CC4=O)[C@H](O)[C@@H](O)[C@@H]2O)[C@H](O)[C@H](O)[C@H]1O | 9.48% |
| COc1ccc(NC(=O)CSc2ncnc3[nH]ncc23)cc1 | 3.92% |
| COc1ccc(-c2nc3c(c4c2C[C@H](c2ccccc2)OC4)CN(C(=O)c2cccnc2)CC3)c(C)c1 | 2.51% [at 13.1 µM] |
| CC1CCN(C(=S)c2ccc(-c3ccc(Cl)cc3Cl)o2)CC1 | -20.9% |
| O=C(/C=C/c1ccc(OCc2c(F)cccc2Cl)cc1)N1CCOCC1 | 2% |
| OCCC(O)CO (stereo unspecified) | inactive |
| COc1ccc2cc(-c3[nH]ncc3CNCCn3nc(C)cc3C)ccc2c1 | -0.162% |
| COC(=O)c1ccc([C@@H](O)[C@H](C)C(=O)CC(=O)OC(C)(C)C)cc1 | 2.81% |
| O=C(Nc1cc(C(=O)Nc2ccc(S(=O)(=O)O)cc2)cc(C(=O)Nc2ccc(S(=O)(=O)O)cc2)c1)Nc1cc(C(=O)Nc2ccc(S(=O)(=O)O)cc2)cc(C(=O)Nc2ccc(S(=O)(=O)O)cc2)c1 | 2.73% |
| Cc1ccccc1C(CC(=O)c1cccs1)C(C#N)C#N (stereo unspecified) | 5.81% |
| CC[C@H](C)[C@H](NC(=O)[C@@H](N)CCC(=O)O)C(=O)N[C@@H](CC(C)C)C(=O)N[C@@H](CC(=O)O)C(=O)N[C@H](C(=O)N1CCC[C@H]1C(=O)N[C@@H](CO)C(=O)N[C@H](C(=O)O)[C@@H](C)O)C(C)C | 6.33% |
| CCCCOc1ccc(C(=O)N/C(=C/C=C/c2ccccc2)C(=O)N2CCOCC2)cc1 | -2.12% |
| CC(Oc1cccc(NC(=O)c2cccs2)c1)C(=O)c1ccccc1 (stereo unspecified) | 8.25% |
| Cc1cccc(Nc2nc3c(S(=O)(=O)c4ccccc4)nnn3c3ccccc23)c1C | 5.47% |
| CCO[C@@H]1OC(C(N)=O)=C[C@H](c2ccc(Br)cc2)[C@H]1CCCO | -3.58% |
| O=c1c(O)c(-c2ccc(O)cc2)oc2ccccc12 | 15.3% |
| N=c1n(CCc2ccccc2)c2ccccc2n1Cc1ccccc1F | -3.25% |
| O=C1CCC(=O)N(O)CCCCCNC(=O)CCC(=O)N(O)CCCCCNC(=O)CCC(=O)N(O)CCCCCN1 | -0.792% |
